Drawing on PubChem BioAssay AID709 (SRMLSC, 2007), this text covers fluorescence fold increase for 100 compounds.

Hit rate of the full screen: of about 65,000 compounds, about 3,600 (5.5%) were called active.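 The calls were made as follows: active = at 10 µM, mean starting fluorescence two-fold or more over control wells; inactive = the rest.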 Shown is part of a subset that was picked to be rich in actives.

The assay in a line: intrinsic fluorescence of library compounds, ex339/em460 – biochemical, MLSMR library, data from DPM-DC assay, artefact control, profiling panel (AID 709).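 Also: signal is the first read of a kinetic run.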 As to conditions: compound autofluorescence, ex339/em460 nm, NADH buffer; at 10 µM; stronger effect = higher value; 1 = no-compound wells, NADH background.
In the case of `Cc1nc(NCc2ccccc2)c(C(N)=O)c2c1COC(C)(C)C2`, the fluorescence fold increase was 1.89 (inactive).

As to `Cc1nc2nc(COc3ccccc3)[nH]n2c(=O)c1C`, the fluorescence fold increase is 1.17 (inactive).

As for `COc1ccc(C(=O)OCC(=O)c2ccc(C)c(S(=O)(=O)N3CCOCC3)c2)cc1OC`, the fluorescence fold increase is 1 (inactive).

`COc1cccc(-n2cc(C(=O)O)c3ccccc3c2=O)c1`: the fluorescence fold increase was 1.36 (inactive).

On to `CCOC(=O)c1nc(-c2ccc3c(c2)OCO3)[nH]c1C`, for which the fluorescence fold increase was 1.4 (inactive).

Turning to `CN(C(=O)c1ccccn1)c1nnc(-c2ccccn2)s1`, the fluorescence fold increase was 3.72 (active).

On to `COc1ccccc1N1CCN(Cc2ccc(OC)c3ccccc23)CC1`, for which the fluorescence fold increase was 1.12 (inactive).

In the case of `O=C(c1cccs1)N1CCC(c2nc3ccccc3s2)CC1`, the fluorescence fold increase is 1.04 (inactive).

As for `Cc1nc2nc(COc3ccccc3)[nH]n2c(=O)c1Cc1ccccc1`, the fluorescence fold increase was 1.09 (inactive).

With `Nc1nonc1-c1noc(-c2ccc(Br)o2)n1`, the fluorescence fold increase was 1.07 (inactive).

On to `COc1ccc(CNC2CCCCC2)cc1`, for which the fluorescence fold increase is 1.1 (inactive).

Turning to `Nc1ccc(-c2nnc(-c3ccc(-c4ccccc4)cc3)o2)cc1`, the fluorescence fold increase is 3.89 (active).

For the compound `CCOC(=O)c1sc(NC(=O)C(CC)Sc2nccn2C)nc1C` (stereo not given), the fluorescence fold increase was 1.08 (inactive).

With `CCc1nnc(NC(=O)c2c(O)c3c([nH]c2=O)CCCC3)s1`, the fluorescence fold increase is 1.12 (inactive).

For the compound `Cc1nc2ccccc2cc1O`, the fluorescence fold increase was 2.48 (active).

With `COc1ccc(CCn2c(-c3ccco3)nc3nc4ccccc4nc32)cc1OC`, the fluorescence fold increase was 1.07 (inactive).

On to `CCOC(=O)c1cc2cc(-c3c(C(=O)OCC)oc4cc(O)cc(O)c4c3=O)ccc2o1`, for which the fluorescence fold increase was 1.11 (inactive).

`CCOCCN(C=O)c1cccc(OC)c1`: the fluorescence fold increase is 1.15 (inactive).

In the case of `Cc1ccc2oc(=O)c3cnn(CC(=O)N4CCN(c5ccccn5)CC4)c3c2c1`, the fluorescence fold increase was 1.1 (inactive).

`CC(=O)NC(Cc1ccc(F)cc1)C(=O)O` (stereo not given): the fluorescence fold increase is 1.02 (inactive).

Consider `O=C(COc1ccccc1)NCCc1nc2ccccc2[nH]1`, for which the fluorescence fold increase is 1.13 (inactive).

As to `COC(=O)c1[nH]c2ccccc2c1NC(=O)CN1CCCc2ccccc21`, the fluorescence fold increase was 1.14 (inactive).

With `c1ccc2cc3[nH]c(CN4CCCCC4)nc3cc2c1`, the fluorescence fold increase was 1.35 (inactive).

`CCCOC(=O)CC1C(=O)NCCN1Cc1ccc(F)cc1` (stereo not given): the fluorescence fold increase is 1.06 (inactive).

With `CC(NCCO)C(=O)C12CC3CC(CC(C3)C1)C2` (stereo not given), the fluorescence fold increase was 1.13 (inactive).

`COC(=O)c1sc(=S)n(-c2ccccc2)c1N`: the fluorescence fold increase was 1.02 (inactive).

`CC(C)(C)c1nc(NCC2CCCO2)c2nnn(Cc3ccccc3)c2n1` (stereo not given): the fluorescence fold increase is 1.16 (inactive).

On to `Cn1c2ccccc2c2c(C(=O)N3CCN(c4ccc(F)cc4)CC3)cn(C3CCCC3)c(=O)c21`, for which the fluorescence fold increase was 1.57 (inactive).

Take `CCn1c(SCC(=O)NCc2ccco2)nnc1-c1ccc(N)cc1`: the fluorescence fold increase is 1.1 (inactive).

As for `Cc1ccc2c(c1)sc1ncc(NC(=O)c3ccccc3)c(=O)n12`, the fluorescence fold increase was 2.43 (active).

Take `Cc1cccc2cc(CN(Cc3nnnn3Cc3ccccc3)C3CCCC3)c(=O)[nH]c12`: the fluorescence fold increase is 1.03 (inactive).

As for `CCCSC1=C(C#N)C(c2ccccc2C)C(C(=O)OC)C(=O)N1` (stereo not given), the fluorescence fold increase is 1.13 (inactive).

Consider `Cc1cc(C)c2cc(CN(Cc3cccs3)Cc3nnnn3CC3CCCO3)c(=O)[nH]c2c1` (stereo not given), for which the fluorescence fold increase was 1.16 (inactive).

On to `COCCNC(=O)COc1ccc(C)c(C)c1`, for which the fluorescence fold increase was 1.07 (inactive).

For `Cc1ccc(S(=O)(=O)NCCN2CCOCC2)cc1C`, the fluorescence fold increase is 1.15 (inactive).

`CC(=O)c1sc2nc(SCC(=O)N3CCCCC3)[nH]c(=O)c2c1C`: the fluorescence fold increase was 2.68 (active).

With `Cn1nnc2cc(C(=O)NCCC3=CCCCC3)ccc21`, the fluorescence fold increase was 1.03 (inactive).

For `CN1C(=O)c2ccc(NC(=O)C3CCCCC3)cc2C1=O`, the fluorescence fold increase is 4.96 (active).

With `Cc1occc1C(=O)Nc1nnc(C2CCCCC2)s1`, the fluorescence fold increase is 1.04 (inactive).

With `O=C(NCc1ccco1)c1cnn2c(C(F)(F)F)cc(-c3ccco3)nc12`, the fluorescence fold increase is 1.6 (inactive).

Regarding `CCCCOc1ccc(-c2ncc(C(=O)OCC)c(N)n2)cc1`, the fluorescence fold increase is 1.17 (inactive).

With `COc1ccc(OC)c(C(=O)CSc2nnc(-c3cccs3)o2)c1`, the fluorescence fold increase was 3.64 (active).

On to `Cc1ccc(S(=O)(=O)NCC(=O)N(CC(=O)NC2CCCCC2)Cc2ccco2)cc1`, for which the fluorescence fold increase was 1 (inactive).

`CCc1c(O)nc(SCC(=O)N2CCCCC2)n(-c2ccccc2C)c1=O`: the fluorescence fold increase is 1.04 (inactive).

As for `CCN1CCN(Cc2c(O)ccc3c(=O)c(-c4ccc(OC)c(OC)c4)c(C(F)(F)F)oc23)CC1`, the fluorescence fold increase is 1.18 (inactive).

With `Cc1cc(NC(=O)c2cccc(N3C(=O)CCC3=O)c2)no1`, the fluorescence fold increase is 1.09 (inactive).

Turning to `COc1cc(NS(=O)(=O)c2ccc(NC(C)=O)cc2)cc(OC)c1`, the fluorescence fold increase is 1.13 (inactive).

`Cc1noc(COc2ccccc2OCC(O)CNC(C)(C)C)n1` (stereo not given): the fluorescence fold increase was 1.04 (inactive).

As for `O=C(NC12CC3CC(CC(C3)C1)C2)N1CCCC(CO)C1` (stereo not given), the fluorescence fold increase is 1.11 (inactive).

Regarding `CCN(CC(=O)NCc1cccs1)c1nnnn1-c1ccccc1`, the fluorescence fold increase is 1.04 (inactive).

Regarding `O=C1CCCC2=C1C(c1cccs1)n1nc(SCc3ccccc3)nc1N2` (stereo not given), the fluorescence fold increase is 2.52 (active).

Take `C=CCNC(=O)CSc1nc2sc(C)c(C)c2c(=O)[nH]1`: the fluorescence fold increase is 1 (inactive).

Consider `CN(C)Cc1c(O)ccc2occ(C(O)c3ccccc3)c12` (stereo not given), for which the fluorescence fold increase is 1.03 (inactive).

Turning to `COc1ccc(CCn2c(=N)c(C(=O)NCc3ccco3)cc3c(=O)n4cccc(C)c4nc32)cc1`, the fluorescence fold increase is 1.64 (inactive).

With `CCOC(=O)c1c(C)oc2ccc(OCC(=O)N(CC)CC)cc12`, the fluorescence fold increase was 1.07 (inactive).

`COc1c(O)cccc1-c1nnn(CCC(=O)OCC(=O)c2ccccc2)n1`: the fluorescence fold increase was 1.07 (inactive).

On to `O=C(c1cccs1)N(C(=O)c1cccs1)c1ccccn1`, for which the fluorescence fold increase was 1.09 (inactive).

`CCn1c(=O)cc(SCC(=O)NCc2ccc3c(c2)OCO3)c2ccccc21`: the fluorescence fold increase was 1.2 (inactive).

In the case of `CCOC(=O)c1c(NC(=O)c2cccs2)sc(C)c1C`, the fluorescence fold increase is 1.74 (inactive).

Turning to `O=C(Cn1nc(Cc2cccnc2)c2ccccc2c1=O)NCC1CCCO1` (stereo not given), the fluorescence fold increase is 1.03 (inactive).

Take `CC(=O)Oc1ccc2c(C)c(CC(C)O)c(=O)oc2c1` (stereo not given): the fluorescence fold increase is 3.67 (active).

As for `CCOc1ccc(CCNC(=O)C2CCN(c3ccc(N4CCOCC4)nn3)CC2)cc1OCC`, the fluorescence fold increase was 4.91 (active).

Regarding `Cc1c(C)c2cc3c4c(oc3c(C)c2oc1=O)CCCC4`, the fluorescence fold increase is 1.64 (inactive).

On to `O=C(COc1ccc2c3c(c(=O)oc2c1)CCC3)NC1CCCCC1`, for which the fluorescence fold increase is 2.13 (active).

On to `CCOC(=O)c1cc(-c2ccc(Cl)s2)nc2c1c(C)nn2C`, for which the fluorescence fold increase was 3.19 (active).

On to `COc1ccc2oc(C)c(NC(C)=O)c2c1`, for which the fluorescence fold increase was 1.06 (inactive).

Take `CCOc1cc(C2C(C(=O)OC)=CN(C3CCCC3)C=C2C(=O)OC)cc(Br)c1O`: the fluorescence fold increase was 2.88 (active).

In the case of `CCC(=O)Nc1ccc(C(=O)Nc2ccc3c(c2)C(=O)N(CC2CCCO2)C3=O)cc1` (stereo not given), the fluorescence fold increase is 1.59 (inactive).

On to `OC1CN=C2Sc3ccccc3N2C1` (stereo not given), for which the fluorescence fold increase was 1.06 (inactive).

In the case of `COc1ccc(NS(=O)(=O)c2ccc(NC(=O)C(C)(C(F)(F)F)C(F)(F)F)cc2)nn1`, the fluorescence fold increase is 1.11 (inactive).

As for `CNC(=O)c1cc2c(ccc3ccccc32)oc1=N`, the fluorescence fold increase was 2.32 (active).

For `CC(=O)N1CC2(C)CN(C(C)=O)CC(C)(C1)C2=O`, the fluorescence fold increase is 1.11 (inactive).

As to `O=c1c2cc3c(=O)n(CC4CCCO4)c(=O)c3cc2c(=O)n1CC1CCCO1` (stereo not given), the fluorescence fold increase is 1.07 (inactive).

As to `CC(C)NC(=O)CCCn1c(=S)[nH]c2cc3c(cc2c1=O)OCO3`, the fluorescence fold increase is 1.07 (inactive).

Consider `CC1CN(c2cc(=O)n(Cc3ccc(F)cc3)c(=O)[nH]2)CC(C)O1` (stereo not given), for which the fluorescence fold increase was 1.08 (inactive).

Turning to `CCCOP(=O)(c1ccc(N(C)C)cc1)C(O)c1cc(OC)c(OC)c(OC)c1` (stereo not given), the fluorescence fold increase is 1.13 (inactive).

In the case of `Cc1nc2cc(-c3ccc(F)cc3)nn2c(N2CCOCC2)c1C`, the fluorescence fold increase is 1.16 (inactive).

For the compound `Cc1nn2c3ccccc3nc2n(C)c1=O`, the fluorescence fold increase was 0.93 (inactive).

For `COCCn1c(C)cc(C(=O)CSc2ncnc3sc4c(c23)CCC4)c1C`, the fluorescence fold increase was 1.55 (inactive).

Turning to `CCCC(=O)N1c2ccc(-c3csc(N)n3)cc2CC1C` (stereo not given), the fluorescence fold increase is 1.13 (inactive).

As to `CCN1CCCC1CNc1ncnc2c1[nH]c1ccc(F)cc12` (stereo not given), the fluorescence fold increase was 3.05 (active).

As for `COC(=O)c1cn(CC(=O)NCc2cccs2)c2ccccc12`, the fluorescence fold increase is 1.12 (inactive).

With `CC(CNC(=O)c1ccc(Br)o1)NC(=O)c1ccc(Br)o1` (stereo not given), the fluorescence fold increase was 1.02 (inactive).

With `CC(C)OCCCNc1ncnc2c1[nH]c1ccc(F)cc12`, the fluorescence fold increase is 3.76 (active).

With `CC(C)Oc1ccc(C(=O)Nc2cc(=O)n(C)c(=O)n2C)cc1`, the fluorescence fold increase is 1.01 (inactive).

For the compound `CCOC(=O)CC1=CC(=O)Nc2ccccc2N1`, the fluorescence fold increase is 1.15 (inactive).

On to `CNC(=O)Nc1cc(C(C)(C)C)no1`, for which the fluorescence fold increase is 1.07 (inactive).

Take `CCS(=O)(=O)N1CCCC(C(=O)NCc2ccc(C)cc2)C1` (stereo not given): the fluorescence fold increase is 1.06 (inactive).

For the compound `CC1CCCN(C(=O)c2ccc3c(c2)C(=O)N(CCC2=CCCCC2)C3=O)C1` (stereo not given), the fluorescence fold increase was 1.04 (inactive).

On to `O=C(Nc1ccc(Oc2ccccc2)cc1)c1ccco1`, for which the fluorescence fold increase was 1.11 (inactive).

For `O=C(CSC1=Nc2ccccc2C2=NC(c3ccccc3)C(=O)N12)NCC1CCCO1` (stereo not given), the fluorescence fold increase is 2.12 (active).

As to `O=C(CCc1ccccc1)Nc1cccc(-c2nnc(-c3ccco3)o2)c1`, the fluorescence fold increase is 1.31 (inactive).

As for `Cc1ccc2cc3cc(C(=O)N4CCCCCC4)oc3nc2c1`, the fluorescence fold increase was 3.22 (active).

For `Cc1ccccc1CN1CCN(CC(=O)NCc2ccccn2)C1=O`, the fluorescence fold increase was 1.13 (inactive).

As to `CC(C)NS(=O)(=O)c1ccc(NC(=O)c2cccnc2)cc1`, the fluorescence fold increase was 1.03 (inactive).

`COc1ccc(Cl)cc1S(=O)(=O)N1CCN(CC(=O)C(C)(C)C)CC1`: the fluorescence fold increase is 0.9 (inactive).

As to `COc1ccc(N2CCN(C(=O)CSc3nc4cc(OC)c(OC)cc4cc3C#N)CC2)cc1`, the fluorescence fold increase is 1.03 (inactive).

Turning to `COc1ccc(C(=O)c2oc3ccc(Br)cc3c2NC(C)=O)cc1`, the fluorescence fold increase is 1.11 (inactive).

In the case of `CC1CCN(c2oc(-c3ccccc3F)nc2C#N)CC1`, the fluorescence fold increase is 2.45 (active).

On to `CC1(C)CC(=O)C(C2=NC(C)(C)Cc3ccccc32)=C(O)C1`, for which the fluorescence fold increase is 1.05 (inactive).
